Bioassay records as filed in PubChem BioAssay.
BAZ2B inh: BAZ2B (human) inhibition; Q9UIF8; AlphaScreen BAZ2B-H3K14Ac peptide displacement; Potency, µM (series often up to 114 µM), for the others: at the highest dose activity change, negative = inhibition, hits mostly inhibitors; hit rate 4.4% among 360,000; AID 504333; note: % is set by controls: 0 for no effect and ±100 for the full control effect; nearly all actives have a fitted effect of over 60% in size
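Multi-concentration screen (max 110 uM) measuring displacement of acetylated histone H3 peptide from BAZ2B by AlphaScreen, using 50 nM protein, 50 nM peptide and 10 ug/mL streptavidin donor plus Ni-chelate acceptor beads.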
JMJD2A Tudor inh: inhibitors of human JMJD2A Tudor domain | O75164 | AlphaScreen JMJD2A-Tudor / H3K4me3 peptide binding | Potency, µM (doses to about 114 µM), inactives show top-dose activity change, negative = inhibition, most hits filed as inhibitors | hit rate 4.4% among 390,000 | AID 504339; note: % is set by controls: 0 for no effect and ±100 for the full control effect; nearly all actives have a fitted effect of over 50% in size
L3MBTL1 block: L3MBTL1 (human) inhibition; AlphaScreen L3MBTL1–H3K9me1 peptide binding; Potency, µM (highest dose often 57.1 µM), for the others: at the top dose activity, negative = inhibition, most hits filed as inhibitors; hit rate 0.66% among 230,000; note: % is set by controls: 0 for no effect and ±100 for the full control effect; nearly all actives have a fitted effect of over 60% in size
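Displacement of a biotinylated histone H3(1-15) peptide monomethylated at Lys9 (75 nM) from L3MBTL1 (50 nM) was measured by AlphaScreen after a 30 min room-temperature compound incubation; cefsulodin titration served as intraplate control.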
G9a inh: inhibitors of human histone lysine methyltransferase G9a; AID 504332; hit rate 8.8% among 350,000; G9a H3K9 monomethylation, AlphaScreen, 2 h; Q96KQ7; Potency, µM (highest dose often 102 µM), without a hit: at the highest dose activity, negative = inhibition, hits mostly inhibitors; note: % is set by controls: 0 for no effect and ±100 for the full control effect; nearly all actives have a fitted effect of over 75% in size
Target sequence (Q96KQ7 913-1193 limits assumed): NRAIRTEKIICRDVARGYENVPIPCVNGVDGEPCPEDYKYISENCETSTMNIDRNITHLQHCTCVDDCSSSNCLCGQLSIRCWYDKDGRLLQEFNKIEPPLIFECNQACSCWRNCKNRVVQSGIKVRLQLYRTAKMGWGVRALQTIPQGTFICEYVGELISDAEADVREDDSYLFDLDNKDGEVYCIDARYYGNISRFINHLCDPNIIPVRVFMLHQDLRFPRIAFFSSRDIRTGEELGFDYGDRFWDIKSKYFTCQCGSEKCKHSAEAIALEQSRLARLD
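Using a bead-based AlphaScreen, monomethylated H3K9 product from 2 h room-temperature reactions (G9a 20 nM, peptide 500 nM, SAM 20 uM) was detected with 0.5 ug/mL rabbit anti-H3K9me1 antibody.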
HP1b binding inh: blocks HP1-beta chromodomain binding to methylated histone tails | Potency, µM (highest dose often 114 µM), for inactives: at the top dose activity change, negative = inhibition, most hits filed as inhibitors | AlphaScreen HP1-beta / biotin-H3K9me3 peptide binding | hit rate 0.56% among 390,000; note: nearly all actives have a fitted effect of over 70% in size
Target sequence (P83916 whole entry, looked up): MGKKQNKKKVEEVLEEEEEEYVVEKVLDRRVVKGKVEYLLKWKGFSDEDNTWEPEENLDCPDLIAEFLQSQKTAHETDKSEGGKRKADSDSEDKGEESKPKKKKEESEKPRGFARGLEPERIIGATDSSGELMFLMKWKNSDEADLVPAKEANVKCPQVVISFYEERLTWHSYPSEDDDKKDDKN
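Compound inhibition of the preformed complex between 50 nM HP1-beta and 50 nM biotinylated H3K9me3 peptide was read by AlphaScreen. Buffer was PBS pH 7.4 with 0.01% Tween-20. Incubations ran 30 min at room temperature, with 10 ug/mL donor/acceptor beads.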
* hit, by the source's call; ? = inconclusive; · = no result shown; [ ] = another dose, or the depositor's remark. The list is not random: actives were taken first. Their share in the collection is about 11%. Calls come from the whole dose curve; as a rule, active = well fitted inhibition curve with a large enough effect; inconclusive = small, poorly fitted or top-dose-only effect; inactive = no such curve, though single readings can be large or run the other way. Potency is the fitted concentration of half-maximal effect.

SMILES	BAZ2B inh	JMJD2A Tudor inh	L3MBTL1 block	G9a inh	HP1b binding inh
NS(=O)(=O)c1ccc(CCNC(=O)CNCCc2ccccc2)cc1	50.1µM*	25.1µM*	·	50.1µM*	?
O=C1CC(c2nnc(Cc3ccc(F)cc3)o2)CN1c1ccccc1 (centres undefined)	-11.2%	-2.7%	·	-19.5%[59 µM]	5.9%
COC(=O)c1ccc(NC(=O)CC(=O)Nc2ccc(C(=O)OC)cc2)cc1	6.8%	?	·	10.1%	30.4%
COc1ccc(NC(=O)Cn2ccn(-c3ccc(F)c(F)c3)c(=O)c2=O)cc1Cl	-12.2%	-20.1%	·	-20.2%[59 µM]	15.8%
COc1ccc(CC(=O)NCc2ccccc2)cc1OC	9.1%	-13.9%	-3.4%	·	23.4%
CCOC(=O)C1CCN(C(=O)Cn2nc(C)n3c(cc4cc(F)ccc43)c2=O)CC1	-38.6%	-0.3%	·	-5.3%	25.5%
C=CCc1ccccc1OCC(O)CNC1CCCC1 (centres undefined)	14.0%	14.0%	·	23.1%	28.5%
CC1CC=CC2C1C(=O)N(Cc1ccccc1)C2c1ccc2ccccc2c1 (centres undefined)	·	5.5%	·	·	34.1%
CCOC(=O)c1cccc(NC(=O)Nc2c(C)n(C)n(-c3ccccc3)c2=O)c1	0.8%	15.1%	·	6.2%[59 µM]	31.7%
CCn1cc(C(=O)N2CCN(c3ccc(OC)cc3)CC2)c(=O)c2cc(S(=O)(=O)N(C)C3CCCCC3)ccc21	·	-7.7%	·	-3.0%[59 µM]	8.7%
CC(=O)COc1nc2c(c(-c3ccco3)c1C#N)CCc1ccccc1-2	-16.2%	22.4%	23.7%	44.7µM*	9.2%
COc1ccc(NC(=O)c2c[nH]n3c(=O)cc(C4CCN(C(=O)OC(C)(C)C)CC4)nc23)cc1Cl	?	-26.7%	·	44.7µM*	17.0%
Cc1cc(C)cc(OCC(=O)NCC2(N(C)C)CCCCC2)c1	-7.2%	-7.0%	·	-27.0%[59 µM]	33.7%
Nc1c(C(=O)N2CCCCC2)sc(=S)n1-c1ccccc1	?	50.1µM*	-6.0%	?	14.1µM*
CCn1c(SCC(=O)c2ccc(Cl)cc2)nnc1-c1ccoc1C	3.6%	50.1µM*	-5.7%	52.5%[59 µM]	-26.2%
O=C1CS(=O)(=O)C2(C(=O)Nc3ccccc32)N1c1cccc(Cl)c1 (centres undefined)	0.7%[57.1 µM]	-1.3%	·	22.4µM*	20.7%
Cc1ccc(S(=O)(=O)N/N=C\c2ccc([N+](=O)[O-])o2)cc1C	-4.9%	-16.6%	·	79.4%	42.7%
COC(=O)c1ccc(/C=N/N2CCN(Cc3ccc(Cl)cc3)CC2)cc1	-33.5%	-10.4%	-4.0%	-8.4%	36.3%
CN(C)Cc1c(O)ccc2c1O/C(=C\C=C\c1ccccc1)C2=O	-22.8%	1.5%[11.4 µM]	-8.5%	?	-8.1%
O=C(O)c1ccccc1C(=O)Nc1ccc(S(=O)(=O)Nc2nccs2)cc1	50.1µM*	-17.3%	10.4%	-28.1%[59 µM]	17.1%
Cc1ccc(-c2nnc(SCC(=O)c3ccc(Cl)cc3)n2-c2ccccc2)cc1	-4.4%	?	·	-4.0%[59 µM]	11.4%
c1cc2c3c(cccc3c1)NC1(CCCCCC1)N2	-34.8%	-8.7%[57.1 µM]	-4.2%	4.47µM*	-1.7%
O=C(CSc1nc(-c2ccc(F)cc2)cs1)NC(=O)NCc1ccco1	50.1µM*	?	-25.0%	-16.5%[59 µM]	3.8%
CN(CCc1ccccn1)C(=S)NC(=O)c1ccco1	?	-6.9%	13.5%	20µM*	0.7%
c1cc2c3c(cccc3c1)NC1(CCC3(CC1)Nc1cccc4cccc(c14)N3)N2	28.2µM*	50.1µM*	?	24.9%[0.501 µM]	?
SMILES	BAZ2B inh	JMJD2A Tudor inh	L3MBTL1 block	G9a inh	HP1b binding inh
CCOc1ccc2ncc(C(=O)c3ccc(OC)cc3)c(N3CCN(CC)CC3)c2c1	?	-32.9%	-24.0%	44.7µM*	11.6%
CC1CCN(S(=O)(=O)c2cccc3cccnc23)CC1	9.1%	-11.3%	·	12.9%	13.5%
Cc1ccc(-n2nc(C)c3c2NC2=C(C(=O)CC(C)(C)C2)C3c2ccccc2OCC(=O)O)cc1 (centres undefined)	·	56.2µM*	-11.5%	?	-6.3%
Cc1cc(NC(=O)CSCC(=O)OCC(=O)c2cccc(Br)c2)no1	-25.7%	-28.9%	-18.7%	6.3%[12.7 µM]	7.9%
Cn1cc(-c2cc3n(n2)CCC(=O)N3CCCC(=O)NCc2ccccc2)c2ccccc21	-9.3%	-14.1%	·	-0.4%[59 µM]	14.6%[57 µM]
CN(C(=O)c1ccccn1)c1nnc(-c2cnccn2)s1	79.4µM*	-3.8%	-2.2%	44.7µM*	3.5%
Cc1cc2oc(C(=O)N(Cc3ccccc3)C3CCS(=O)(=O)C3)cc(=O)c2cc1C (centres undefined)	-16.3%	-1.4%	·	-2.6%[59 µM]	27.4%
COc1cccc(CNS(=O)(=O)c2c(C(=O)N3CCC(C)CC3)c(C)n(C)c2C)c1	-19.1%	-28.8%	·	-3.8%[59 µM]	-10.1%
COc1cc2c(cc1OC)C1(Nc3c-2c(C)nn3-c2ccccc2)C(=O)Nc2ccccc21 (centres undefined)	-12.5%	?	·	70.8µM*	-26.3%
Nc1cc(=O)[nH]c(SCC(=O)NC2CCCCCCC2)n1	·	-6.2%	4.6%	·	23.6%[57 µM]
Cn1cnnc1SCC(=O)Nc1cccc(S(=O)(=O)N2CCOCC2)c1	5.9%	6.3%	·	-6.6%	47.0%
CCN(CC)CCN(C(=O)c1ccc(S(=O)(=O)N(C)C2CCCCC2)cc1)c1nc2c(C)cccc2s1	-28.9%	-30.9%	·	-15.0%	6.4%
CCCCCN(C(=O)CCC(=O)OCC(=O)N1CCCC(C)C1)c1c(N)n(CCCC)c(=O)[nH]c1=O (centres undefined)	-1.8%	-14.7%	·	·	23.0%
Cc1ccc(C)c(OCC(=O)Nc2ccc(S(=O)(=O)Nc3onc(C)c3C)cc2)c1	-22.6%	-6.4%	·	-27.8%[59 µM]	17.1%
Cn1c(=O)n(C)c2cc(NS(=O)(=O)c3ccc(Br)cc3)c(NCc3ccccc3)cc21	-28.1%	?	·	?	-1.3%
COc1cc(OC)c(OC)cc1CN1CCN(S(=O)(=O)c2ccc(NC(C)=O)cc2)CC1	50.1µM*	1µM*	5.0%	·	?
O=C(CSc1nnnn1C1CCCCC1)N1CCc2ccccc21	6.8%	-5.6%	·	-1.1%[12.7 µM]	24.4%
Nc1nc(SCC(=O)c2ccc(Oc3ccccc3)cc2)n[nH]1	-1.5%	35.5µM*	-4.2%	?	?
Cc1ccc(/C=C/C(=O)Nc2cccc(S(=O)(=O)N3CCOCC3)c2)o1	-32.0%	-28.1%	-17.8%	8.91µM*	50.1µM*
CC(=O)c1c(C)c(C)c2n1CCn1c(C)ccc1-2	?	?	·	6.31µM*	-9.7%
Cc1ccc(C(=O)c2c3ccc(N)cc3nn2CCC(N)=O)cc1	?	?	-9.2%	44.7µM*	12.5%
CC(=O)c1ccc(OCCCN2CCCCC2)cc1	50.1µM*	2.24µM*	·	3.55µM*	?
CC(C)N1CCc2c(sc(NC(=O)c3cc4cc([N+](=O)[O-])ccc4s3)c2C(N)=O)C1	39.8µM*	?	-21.0%	39.8µM*	?
Clc1ccc(OCCOCCNCc2ccccc2)cc1Cl	?	25.1µM*	-10.0%	·	-14.3%
Cn1ccnc1C(O)c1cc(C(C)(C)C)c(O)c(C(C)(C)C)c1 (centres undefined)	?	?	-8.2%	50.1µM*	22.3%
Cc1c2cnn(-c3ccccc3)c(=O)c2c(C)n1CCCC(=O)Nc1cccc(F)c1	-33.6%	-29.9%	·	-22.8%[59 µM]	1.5%
